Assay [1] is described as follows: Cell Viability - BJ (AID 421; calls by dose curve;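 further: potency means the concentration at half of the fitted maximal effect; cells exposed to compound for 40 hours at 37 °C before readout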). Particulars: BJ fibroblast viability, qHTS. In short, it runs like this: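 Cytotoxicity in human BJ foreskin fibroblasts is scored as loss of cellular ATP after a 40-hour exposure, measured by luciferase luminescence. Controls are DMSO and 100 uM tamoxifen.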
A general note: Quantitative high-throughput screening tests each substance at several concentrations.

Assay [2] can be described thus: Cell Viability - Jurkat (AID 426;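 active means dose-dependent loss of cell ATP signal giving a full or clear fitted curve, ranked by lower potency value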;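 further: potency means the concentration at half of the fitted maximal effect; cells exposed to compound for 40 hours at 37 °C before ATP read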). The settings on record: qHTS. A digest of the protocol: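 Luminescent ATP read-out (CellTiter-Glo, 20 min at room temperature) after 40 hr compound exposure at 37 °C of Jurkat E6-1 cells, 5000/well. Decreased ATP taken as cytotoxicity; AC50 from standard Hill equation.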
Assay [3] can be described thus: Cell Viability - Hek293 (AID 427;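 active means compounds whose dose-response curve shows a full or clear partial loss of cell viability, called from curve shape rather than a numeric limit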;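 further: potency means the concentration at half of the fitted maximal effect; cells exposed to compound for 40 hours at 37 °C before reading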). The settings on record: qHTS. A digest of the protocol: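 qHTS, human embryonic kidney (adenovirus-transformed) cells; 40 hr cpd, 37 °C; CellTiter-Glo ATP luminescence. Norm: DMSO = 0, 100 uM tamoxifen = 100% inhibition. Hill-fit AC50.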
A short description of assay [4]: Cell Viability - HepG2 (AID 433; calls by dose curve;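 further: potency means the concentration at half of the fitted maximal effect; cells exposed to compound for 40 hours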). The settings on record: qHTS. A digest of the protocol:
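ATP luminescence (CellTiter-Glo) after 40 h compound exposure, 37 °C, HepG2, 1500 cells/well, complete medium. Normalized: DMSO = basal, 100 uM tamoxifen = 100% inhibition. AC50 via standard Hill equation.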

The nature of assay [5]: Cell Viability - MRC5 (AID 434; calls by dose curve;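 further: potency means the concentration at half of the fitted maximal effect; cells exposed to compound for 40 hours at 37 °C; potency reflects cytotoxicity seen as loss of intracellular ATP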). Particulars: MRC5 lung fibroblast viability, qHTS. In short, it runs like this: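 ATP luminescence read-out (CellTiter-Glo, 20 min RT) after 40 hr, 37 °C compound exposure of 1500 MRC5 cells/well. Data normalized to DMSO (basal) and 100 uM tamoxifen (100% inhibition); AC50 from standard Hill equation.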
Assay [6] is described as follows: Cell Viability - SK-N-SH (AID 435; calls by dose curve; further: potency means the concentration at half of the fitted maximal effect). Particulars: SK-N-SH neuroblastoma cell viability qHTS. A digest of the protocol: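 CellTiter-Glo ATP luminescence, 20 min RT read; cells pre-plated 5 hr, compound 40 hr at 37 °C, 1500 cells/well, complete medium. Normalized DMSO = 0, 100 uM tamoxifen = 100% inhibition; Hill-fit AC50.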
A short description of assay [7]: Cellular Toxicity (caspase-3) HepG2 (AID 654).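 Further: cells exposed to compound for 16 hours before reading; 0% = DMSO alone and 100% = caspase signal from 100 µM tamoxifen.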 Particulars: HepG2 caspase-3 activation, luminescence, 0% = DMSO only, 100% = tamoxifen; series mostly up to 92.2 µM. A digest of the protocol:
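Luminescent Caspase-Glo 3/7 readout after 16 hr compound exposure of human hepatocellular carcinoma HepG2 cells at 37 °C; qHTS concentration-response, normalized DMSO = 0%, 100 uM tamoxifen = 100%; AC50 by standard Hill equation.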

A short description of assay [8]: Cellular Toxicity (caspase-3) BJ (AID 658). Particulars: BJ fibroblasts, luminescence, normalized: DMSO 0%, staurosporine 100%; series mostly up to 91.7 µM. A digest of the protocol: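 qHTS, BJ fibroblasts, 1000 cells/well; 5 hr preincubation, 16 hr compound, 37 °C; Caspase-Glo 3/7 reagent, 1 hr RT; luminescence. DMSO = 0%, 10 uM staurosporine = 100%. Hill-equation AC50.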

Assay [9] in a line: Cellular Toxicity (caspase-3) MRC-5 (AID 659). Particulars: MRC-5 cells, luminescence, normalized: DMSO 0%, 10 µM staurosporine 100%; series mostly up to 91.7 µM. A digest of the protocol:
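MRC-5 fibroblasts, 1500/well; 16 h cpd, 37 °C; Caspase-Glo 3/7, 1 h RT; lumi read. Norm: DMSO = 0%, 10 uM staurosporine = 100%. Hill-fit AC50 from qHTS conc-response.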

The nature of assay [10]: Cellular Toxicity (caspase-3) Hek293 (AID 664).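 Further: cells exposed to compound for 16 h at 37 °C before readout.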 Particulars: HEK293 caspase-3 activation, DMSO = 0%, 100 µM tamoxifen = 100%; at 92.2 µM (top of the series). A digest of the protocol: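 Luminescent Caspase-Glo 3/7 readout (aminoluciferin release) in HEK293 cells after 16 h compound treatment, 37 °C. Normalization: DMSO = basal, 100 uM tamoxifen = 100% stimulation. Concentration-response fitted with standard Hill equation for AC50.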

The nature of assay [11]: Cellular Toxicity (caspase-3) N2a (AID 665).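 Further: compound exposure lasted 16 h at 37 °C before readout.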 The settings on record: N2a cells, luminescence, normalized: DMSO 0%, 10 µM staurosporine 100%; series mostly up to 92.2 µM. In short, it runs like this:
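Luminescent Caspase-Glo 3/7 readout in N2a mouse neuroblastoma cells after 16 h compound exposure at 37 °C. Signal scaled to DMSO (basal) and 10 uM staurosporine (100%). Concentration-response fitted with Hill equation for AC50.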

Assay [12] in a line: Cellular Toxicity (caspase-3) NIH 3T3 (AID 666). Particulars: NIH 3T3 caspase-3 activation, apoptosis/toxicity; series mostly up to 92.2 µM. In short, it runs like this: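 NIH 3T3, 1000 cells/well, 5 hr settle then 16 hr compound at 37°C; Caspase-Glo 3/7, 20 min RT, luminescence. DMSO = basal, 100 uM tamoxifen = 100%. Hill-equation AC50, qHTS.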
Assay [13] in a line: MultiTox-Fluor Cytotoxicity Assay - LYMP1-001 - Dead Cells (AID 946). Particulars: LYMP1-001 lymphoblastoid cells, dead-cell protease fluorescence; series mostly up to 92.2 µM. In short, it runs like this:
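Seed 2500 LYMP1-001 cells/well, incubate 5 hr at 37 C; add compound, 16 hr at 37 C; add MultiTox-Fluor reagent, 60 min RT; read dead-cell fluorescence Ex/Em=485/520. Normalize to DMSO and 15 uM tetraoctylammonium bromide.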

Assay [14] is described as follows: MultiTox-Fluor Cytotoxicity Assay - LYMP1-002 - Live Cells (AID 955). Further: on the % scale 0 is the no-effect control and ±100 the full control effect. The settings on record: LYMP1-002 lymphoblastoid live-cell protease fluorescence viability; series mostly up to 46.1 µM. In short, it runs like this:
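LYMP1-002 lymphoblastoid cells; 2500 cells/well; 16 hr compound exposure, 37 C; MultiTox-Fluor reagent 60 min RT; live-cell fluorescence Ex/Em=405/510; qHTS concentration-response, Hill-equation AC50; tetraoctylammonium bromide positive control.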

The nature of assay [15]: MultiTox-Fluor Cytotoxicity Assay - LYMP1-003 - Dead Cells (AID 961). Further: nearly all actives have a fitted effect of over 70% in size. The settings on record: LYMP1-003 lymphoblastoid cells, dead-cell protease fluorescence; series mostly up to 92.2 µM. In short, it runs like this:
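LYMP1-003 lymphoblastoid, 2500 cells/well, 5 hr settle then 16 hr cpd at 37 C; MultiTox-Fluor reagent 60 min RT; Ex/Em 485/520 dead-cell signal; norm. DMSO = 0%, 15 uM tetraoctylammonium bromide = 100%; Hill AC50.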

The nature of assay [16]: Cell Viability - LYMP2-008 (AID 980). Further: on the % scale 0 is the no-effect control and ±100 the full control effect; nearly all actives have a fitted effect of over 60% in size. Particulars: LYMP2-008 lymphoblastoid cell viability, qHTS; series mostly up to 92.2 µM. In short, it runs like this: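 Luminescent ATP read-out (CellTiter-Glo, 30 min RT) after 24 hr compound exposure at 37 C of human lymphoblastoid cells in complete medium. Decrease in ATP taken as cytotoxicity; AC50 derived by standard Hill fit of qHTS concentration-response data.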

Assay [17] in a line: Cell Viability - LYMP1-002 - Assay at 24 hr (AID 993). Further: on the % scale 0 is the no-effect control and ±100 the full control effect. The settings on record: LYMP1-002 lymphoblastoid cells viability; series mostly up to 92.2 µM. In short, it runs like this: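 CellTiter-Glo luminescence (intracellular ATP) after 24 h compound exposure, 37 C, in LYMP1-002 human lymphoblastoid cells; decreased ATP taken as cytotoxicity. AC50 from standard Hill fit of concentration-response curves.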

Assay [18] can be described thus: qHTS Assay for Identification of Small Molecule Inducers of Hypoxia Response (AID 2120; active means well fitted curve in the direction sought with a large enough effect in the signal ratio, with a control signal flat, not every such curve was filed as active; the % refers to the signal ratio; further: 0% is about no effect). The settings on record: hypoxia response reporter cells, beta-lactamase ratio readout; series mostly up to 104 µM. A digest of the protocol:
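Read-out: CCF4 FRET emission ratio 460nm/530nm (excitation 405nm), converted to %Activity, with AC50 fitted across a compound titration. ME-180 cells carried an HRE-driven beta-lactamase reporter; compound exposure 17 h, 37 degrees C.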

Assay [19] has as its target Peroxisome proliferator-activated receptor alpha (Homo sapiens) (UniProt Q07869). The assay can be described thus: qHTS assay for small molecule agonists of the peroxisome proliferator-activated receptor alpha (PPARalpha) signaling pathway (AID 651778). Further: % of control where 0% means no effect. The settings on record: PathHunter PPARalpha complementation, chemiluminescence, 6 h; hits give high values. In short, it runs like this:
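Enzyme-fragment complementation assay in which ligand-bound PPARalpha translocates and forms an active enzyme that generates chemiluminescence. Cells were plated overnight, exposed to compound for 6 hr at 37 C, and then given detection reagent for 60 min at room temperature.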

A short description of assay [20]: qHTS assay for cell viability of the p53RE-bla HCT-116 cell line (AID 743292). Further: on the % scale 0 is the no-effect control and ±100 the full control effect; nearly all actives have a fitted effect of over 55% in size. The settings on record: p53RE-bla HCT-116 viability, ATP luminescence, 16 h; series mostly up to 95 µM. A digest of the protocol: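 CellSensor p53RE-bla HCT-116 cells, 4,000/well, preincubated 5 h at 37 C, then exposed to compounds in DMSO for 16 h at 37 C. Viability read as CellTiter-Glo luminescence (intracellular ATP) after 30 min at room temperature.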

The structures appear in SMILES notation. Where “and” joins values, the source holds several entries; their conditions need not be identical. Equal values may be shown once. Values without a mark were called inactive. Results filed as inconclusive are left out. Calls of active or inactive are those of the source. Unless noted, the call rests on the fitted dose curve; in most records, active means well fitted curve in the direction sought with a large enough effect; inconclusive means small, poorly fitted or top-dose-only effect, or another doubt; inactive means no such curve, though single readings can be large; an effect the other way counts as inactive or inconclusive. A value given as a limit tells only on which side of the number the result lay.

Sequence of Peroxisome proliferator-activated receptor alpha (Homo sapiens) (Q07869 whole entry, looked up, the tested form may be a part): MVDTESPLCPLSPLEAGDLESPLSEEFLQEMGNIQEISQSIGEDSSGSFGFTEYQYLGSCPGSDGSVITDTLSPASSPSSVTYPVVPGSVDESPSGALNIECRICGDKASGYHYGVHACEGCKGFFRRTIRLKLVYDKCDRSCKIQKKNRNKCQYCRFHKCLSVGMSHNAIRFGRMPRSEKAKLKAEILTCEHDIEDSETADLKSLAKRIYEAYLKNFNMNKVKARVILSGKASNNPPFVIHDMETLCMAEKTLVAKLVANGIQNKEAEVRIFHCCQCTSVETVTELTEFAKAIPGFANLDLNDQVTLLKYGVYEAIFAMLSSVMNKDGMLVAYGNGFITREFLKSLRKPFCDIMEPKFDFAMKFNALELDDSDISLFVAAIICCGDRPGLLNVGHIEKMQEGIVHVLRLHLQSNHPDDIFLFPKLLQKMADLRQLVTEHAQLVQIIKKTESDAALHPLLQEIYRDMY

For the molecule `CCCCNC(=O)n1c(NC(=O)OC)nc2ccccc21`, the Potency in [1] is above 92 µM; in [2] it was 3.28 µM (active); in assay [3], above 92 µM; in assay [4], above 92 µM; in assay [5] it was above 92 µM; in [6] it was above 92 µM. For the same molecule, the molecule was classed as inactive in [7], in [8], in [9], in assay [11], in [13] and in assay [14]. In assay [10], the caspase-3 activation is -2.55%. Moreover, the Potency result in assay [12], in assay [15], in assay [16], in assay [17], in [18] and in [20] was “inactive” each time. Also, the max response in [19] is 0.197% and 0.6%.

As to `Clc1cccc(Cl)c1`, the Potency in assay [1], in assay [2], in assay [3], in assay [4], in assay [5] and in assay [6] was above 92 µM each time. In addition, the call in [7], in assay [8], in assay [9], in assay [11], in [13] and in assay [14] was inactive. In addition, the caspase-3 activation in [10] was 1.04%. For the same molecule, the Potency entry in [12], in [15], in [16], in assay [17], in [18] and in assay [20] was “inactive” throughout. Further, in assay [19], the max response is -0.108%.

On to `CCCCCOC(=O)c1ccccc1C(=O)OCCCCC`, for which the Potency in [1], in [2], in assay [3], in assay [4], in assay [5] and in [6] was above 92 µM throughout. The molecule was called inactive in [7], in assay [8], in assay [9], in assay [11], in assay [13] and in assay [14]. For the same molecule, the caspase-3 activation in [10] is 3.92%. The Potency entry in [12], in assay [15], in assay [16], in [17], in assay [18] and in assay [20] was “inactive” throughout. Besides, the max response in assay [19] was -4.34% and -0.557%.

On to `C/C=C/C=O`, for which the Potency in [1], in assay [2], in assay [3], in assay [4], in assay [5] and in [6] was above 92 µM each time. Besides, the outcome in assay [7], in assay [8], in assay [9], in assay [11], in assay [13] and in assay [14] was inactive. For the same molecule, in assay [10], the caspase-3 activation was -1.23%. The Potency result in assay [12], in assay [15], in assay [16], in assay [17], in assay [18] and in assay [20] was “inactive” throughout. In addition, the max response in assay [19] was 10%.

With `O=C(Cc1ccccc1)OCc1ccccc1`, the Potency in assay [1], in [2], in assay [3], in [4], in assay [5] and in [6] was above 92 µM each time. In addition, the outcome in assay [7], in assay [8], in assay [9], in [11], in assay [13] and in assay [14] was inactive. Further, the caspase-3 activation in [10] was 2.6%. For the same molecule, the Potency result in assay [12], in assay [15], in assay [16], in assay [17], in assay [18] and in assay [20] was “inactive” throughout. Also, the max response in [19] was 0.258%.

With `CC(C)(Cl)Cl`, the Potency in assay [1], in assay [2], in [3], in assay [4], in [5] and in assay [6] was above 92 µM in each case. Moreover, the molecule was called inactive in assay [7], in assay [8], in [9], in assay [11], in assay [13] and in assay [14]. Moreover, the caspase-3 activation in assay [10] is 0.825%. Further, the Potency entry in assay [12], in [15], in [16], in assay [17], in assay [18] and in assay [20] was “inactive” throughout. Also, the max response in assay [19] was -2.59%.
